According to PubChem BioAssay:
Active and inactive are the calls of the source. Unless noted, the rule behind the calls is not given here.

Assays:
[1] = A549 cell viability effects, profiling panel, calcein-AM fluorescence, 48 h, basal (AID 1162); conditions: higher = more signal; note: test concentration not given here
[2] = adipocyte viability effects, profiling panel, cell-based, 3T3-L1 adipocytes, calcein-AM fluorescence, 48 h, basal (AID 1163); conditions: 3T3-L1 adipocytes viability, higher = more signal; note: test concentration not given here
[3] = HepG2 cell viability effects, profiling panel, calcein-AM fluorescence, 48 h, basal (AID 1164); conditions: higher = more signal; note: test concentration not given here
[4] = MM1S cell viability effects, profiling panel, calcein-AM fluorescence, 48 h, basal (AID 1165); conditions: higher = more signal;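 note: viability of MM1S multiple myeloma cells under basal unstimulated conditions; test concentration not given here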
[5] = basal RPMI8226 viability, no added stimulus, profiling panel, cell-based, calcein-AM fluorescence, 48 h, PK04 Diversity Set (AID 1166); conditions: RPMI8226 myeloma viability, higher = more signal;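 note: cells grown under basal conditions without added stimulus; test concentration not given here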
[6] = basal HepG2 mitochondrial membrane potential changes, profiling panel, cell-based, JC-1 fluorescence, 24 h, 100 nL compound (AID 1167); conditions: higher = more signal; note: test concentration not given here
[7] = basal 3T3-L1 adipocyte mitochondrial potential changes, profiling panel, cell-based, JC-1 fluorescence, 3T3-L1 adipocytes, 24 h, 100 nL compound (AID 1168); conditions: JC-1 mitochondrial fluorescence, higher = more signal, called active from +8 up or from −8 down; note: test concentration not given here
[8] = basal RPMI8226 mitochondrial membrane potential changes, profiling panel, cell-based, JC-1 fluorescence, 24 h, 100 nL compound (AID 1169); conditions: RPMI8226 myeloma, JC-1 mitochondrial potential fluorescence, higher = more signal; note: test concentration not given here
[9] = basal MM1S mitochondrial membrane potential changes, profiling panel, cell-based, JC-1 fluorescence, 24 h, 100 nL compound (AID 1170); conditions: higher = more signal; note: test concentration not given here
[10] = A549 lung cancer cell viability effects, profiling panel, resazurin fluorescence, 24 h, PK04 Diversity Set (AID 1171); conditions: higher = more signal, called active from +8 up or from −8 down; note: test concentration not given here
[11] = HepG2 liver cancer cell viability effects, profiling panel, resazurin fluorescence, 24 h, PK04 Diversity Set (AID 1172); conditions: higher = more signal; note: test concentration not given here
[12] = basal S. cerevisiae growth modulation, no modifier, primary screen, OD600, strain BY4716, 24 h, basal condition (AID 1173); conditions: OD600, 24 h, higher = more signal, called active from +8 up or from −8 down
[13] = MM1S myeloma cell viability, profiling panel, resazurin fluorescence, basal, 24 h, PK04 Diversity Set (AID 1174); conditions: higher = more signal, called active from +8 up or from −8 down;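 note: MM1S multiple myeloma cell line; test concentration not given here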
[14] = biological target: Dihydroorotate dehydrogenase (quinone), mitochondrial (Plasmodium falciparum (isolate 3D7)) (UniProt Q08210); assay: PfDHODH enzyme inhibitors, primary screen, biochemical, C-terminal His tag, absorbance 600 nm (AID 1175); conditions: DCIP absorbance 600 nm, higher = more signal, called active from +8 up or from −8 down;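 note: recombinant parasite enzyme with a five histidine tag at its C terminus; test concentration not given here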
Dihydroorotate dehydrogenase (quinone), mitochondrial (Plasmodium falciparum (isolate 3D7)), sequence (Q08210 whole entry, looked up): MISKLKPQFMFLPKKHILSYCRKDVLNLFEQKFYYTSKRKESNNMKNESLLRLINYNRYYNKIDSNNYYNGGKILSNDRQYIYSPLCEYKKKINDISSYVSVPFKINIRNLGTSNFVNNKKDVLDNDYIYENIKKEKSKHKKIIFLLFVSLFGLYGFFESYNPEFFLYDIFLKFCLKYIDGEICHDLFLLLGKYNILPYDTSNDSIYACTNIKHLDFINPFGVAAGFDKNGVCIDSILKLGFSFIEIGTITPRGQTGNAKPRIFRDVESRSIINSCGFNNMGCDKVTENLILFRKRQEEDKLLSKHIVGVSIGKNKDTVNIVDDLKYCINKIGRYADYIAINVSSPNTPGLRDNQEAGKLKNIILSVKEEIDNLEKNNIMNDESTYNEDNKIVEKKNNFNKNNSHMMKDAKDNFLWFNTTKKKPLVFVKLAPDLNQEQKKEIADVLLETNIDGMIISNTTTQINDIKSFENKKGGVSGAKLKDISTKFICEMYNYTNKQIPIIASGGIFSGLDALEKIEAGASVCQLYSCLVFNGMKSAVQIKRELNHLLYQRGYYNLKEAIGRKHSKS

[15] = P. aeruginosa biofilm formation inhibitors, primary screen, strain PAO1, LB-PBS medium, absorbance 600 nm (AID 1176); note: test concentration not given here; conditions: P. aeruginosa PAO1 growth/biofilm, A600, 12 h; higher = more signal
[16] = S. cerevisiae RM11-1a growth modifiers, primary screen, strain RM11-1a, OD600, basal, 24 h (AID 1177); conditions: OD600, 24 h, higher = more signal, called active from +8 up or from −8 down;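 note: cultures grown under basal conditions with no added stressor; test concentration not given here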
[17] = E. coli acrAB mutant growth effects, primary screen, E. coli filamentation inducers, strain DRC39, OD650, 24 h (AID 1178); conditions: higher = more signal, called active from +8 up or from −8 down;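 note: growth measured as culture turbidity by optical density at 650 nm; test concentration not given here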
[18] = E. coli acrAB mutant growth effects, primary screen, E. coli filamentation inducers, strain DRC39, OD650, 48 h (AID 1179);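 note: screen aims at cell division blockers that make cells filament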; conditions: E. coli DRC39 delta-acrAB growth, higher = more signal, called active from +8 up or from −8 down
[19] = RPMI8226 myeloma cell viability, profiling panel, resazurin fluorescence, basal, 24 h, PK04 Diversity Set (AID 1180); conditions: higher = more signal;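 note: RPMI8826 multiple myeloma cell line at 5000 cells per well; test concentration not given here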
[20] = biological target: E3 ubiquitin-protein ligase XIAP (Homo sapiens) (UniProt P98170); assay: XIAP binders, primary screen, biophysical, small-molecule microarray, fluorescence 635 nm (AID 1181); conditions: small-molecule microarray binding, higher = more signal;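 note: score merges 667 nm emission and signal to noise over triplicate slides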
E3 ubiquitin-protein ligase XIAP (Homo sapiens), sequence (P98170 whole entry, looked up): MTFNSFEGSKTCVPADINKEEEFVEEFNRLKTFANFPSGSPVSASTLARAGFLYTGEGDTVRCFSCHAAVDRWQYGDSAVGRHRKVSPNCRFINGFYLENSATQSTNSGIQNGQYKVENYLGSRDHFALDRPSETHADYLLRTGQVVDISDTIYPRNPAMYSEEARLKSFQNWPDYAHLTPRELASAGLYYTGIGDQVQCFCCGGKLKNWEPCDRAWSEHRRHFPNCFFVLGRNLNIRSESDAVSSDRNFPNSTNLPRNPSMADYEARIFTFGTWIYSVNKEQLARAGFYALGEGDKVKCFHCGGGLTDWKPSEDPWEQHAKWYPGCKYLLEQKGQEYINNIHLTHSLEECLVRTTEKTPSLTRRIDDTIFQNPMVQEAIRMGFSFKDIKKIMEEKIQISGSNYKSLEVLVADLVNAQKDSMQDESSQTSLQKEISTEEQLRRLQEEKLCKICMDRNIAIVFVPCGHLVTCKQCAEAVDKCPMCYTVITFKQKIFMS

| SMILES | z-score [1] | z-score [2] | z-score [3] | z-score [4] | z-score [5] | z-score [6] | z-score [7] | z-score [8] | z-score [9] | z-score [10] | z-score [11] | z-score [12] | z-score [13] | composite z-score [14] | z-score [15] | z-score [16] | z-score [17] | z-score [18] | z-score [19] | composite z-score [20] |
| --- | --- | --- | --- | --- | --- | --- | --- | --- | --- | --- | --- | --- | --- | --- | --- | --- | --- | --- | --- | --- |
| CC(c1ccccc1)C(O)C1C=CC2C(=O)N(C)C(=O)C2N1N(c1ccccc1)c1ccccc1 (stereo not given) | -0.279 | -1.94 | 0.919 | 0.455 | 0.427 | -0.288 | -1.37 (inactive) | -0.17 | -0.939 | -0.346 (inactive) | -1.22 | -0.0972 (inactive) | -1.91 (inactive) | -0.0374 (inactive) | 0.419 (inactive) | 0.265 (inactive) | -0.502 (inactive) | -0.0284 (inactive) | -1.8 | -0.0918 |
| COCCOC(=O)N1C(=O)[C@@]2(c3cc(C#CC4=CCCCC4)ccc31)[C@H](c1ccc(O)cc1)N1[C@H](c3ccccc3)[C@H](c3ccccc3)OC(=O)[C@H]1[C@@H]2C(=O)N1CCCCCCC1 | 1.43 | 1.06 | 0.0785 | -0.278 | -0.641 | -0.926 | 1.37 (inactive) | -0.247 | 0.12 | 0.676 (inactive) | 0.32 | -0.615 (inactive) | 1.17 (inactive) | 0.104 (inactive) | 1.35 (inactive) | 0.19 (inactive) | 0.15 (inactive) | 1.29 (inactive) | 0.768 | -0.445 |
| C#C[C@H](O[Si](C#Cc1ccccc1)(C(C)C)C(C)C)c1ccccc1 | -1.62 | -0.653 | -1.47 | -2.94 | -1.91 | -2.74 | -0.448 (inactive) | -0.154 | -1.48 | -0.912 (inactive) | -0.271 | -17.7 (active) | -0.633 (inactive) | -0.203 (inactive) | 0.738 (inactive) | -11.8 (active) | -0.329 (inactive) | 0.127 (inactive) | -0.533 | 0.0049 |
| C=CCC(OC(C)=O)[C@@H]1[C@@H](N(Cc2cccc3ccccc23)C(=O)c2ccc(C)cc2)c2cc(OCCCO)ccc2N1C(=O)c1ccc(-c2ccccc2)cc1 (stereo not given in full) | 1.1 | 0.719 | 1.47 | 1.07 | 0.783 | 3.02 | -0.0453 (inactive) | 0.456 | -0.848 | 0.417 (inactive) | 0.335 | -0.93 (inactive) | 1.01 (inactive) | -2 (inactive) | -0.0178 (inactive) | -1.51 (inactive) | 0.611 (inactive) | 0.861 (inactive) | 0.734 | 0.146 |
| CC1=C([C@H](O)CCc2ccccc2)[C@H](CO)[C@@H]2C(=O)N(Cc3ccccc3)C(=O)[C@@H]2C1 | -0.286 | -0.0776 | -0.352 | -0.0162 | 0.445 | 0.567 | 0.714 (inactive) | 0.331 | -1.5 | 0.76 (inactive) | 0.325 | -3.02 (inactive) | 0.169 (inactive) | -1.68 (inactive) | 0.0694 (inactive) | 0.0743 (inactive) | 1.6 (inactive) | 0.204 (inactive) | 0.308 | 0.201 |
| O=C/C=C/c1ccccc1Cl | 1.23 | 0.556 | 1.03 | -0.882 | 0.895 | 1.74 | 0.603 (inactive) | 0.562 | 1.09 | 0.807 (inactive) | 0.965 | -7.23 (inactive) | 0.413 (inactive) | -0.516 (inactive) | -0.227 (inactive) | -1.17 (inactive) | 0.834 (inactive) | 0.496 (inactive) | 2.16 | -0.0393 |
| N#Cc1ccc(NN2C(C(O)c3ccc(I)cc3)C=CC3C(=O)N(c4ccccc4)C(=O)C32)cc1 (stereo not given) | -0.668 | -0.392 | 0.0254 | -1.03 | -0.251 | -0.895 | 0.641 (inactive) | -0.586 | -0.263 | -0.383 (inactive) | -1.59 | 0.179 (inactive) | -1.34 (inactive) | -0.165 (inactive) | 0.944 (inactive) | 0.62 (inactive) | -0.904 (inactive) | -0.397 (inactive) | -0.328 | -0.256 |
| CCc1cccc(NC(=O)O[C@H]2[C@H](OC(=O)Nc3ccccc3)[C@@H](OC(=O)Nc3ccccc3)[C@@H](OC)O[C@@H]2CO)c1 | -2.42 | 1.1 | -4.04 | -3.01 | -4.29 | -0.501 | 0.963 (inactive) | -1.21 | -1.53 | -4.14 (inactive) | -2.9 | 0.28 (inactive) | -5.58 (inactive) | 0.189 (inactive) | 0.497 (inactive) | 2.4 (inactive) | 1.47 (inactive) | 0.711 (inactive) | -4.86 | 0.0153 |
